Compounds with a hit are over-represented: about 2.6% of the library has one in this group of screens.
c-Myc SMM: binders of human c-Myc, primary screen, biochemical, small molecule microarray, anti-His fluorescence. Myc proto-oncogene protein (Homo sapiens), P01106. His-c-Myc binding. calls only. 1.5% of 17,000 active;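 active = spot fluorescence over background with P-value below 7% in all four replicate spots, showing protein binding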;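 note: score is binary with 100 for all four spots passing and 0 otherwise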
NFkB SMM: binders of NF-kB p50 subunit, primary screen, biochemical, small molecule microarray, anti-His fluorescence. 1.3% of 17,000 active. calls only. anti-His fluorescence binding. Nuclear factor NF-kappa-B p105 subunit (Homo sapiens), P19838. AID 624139, 2012;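 active = spot fluorescence over background significantly raised, with a chance value under 7% in all four replicate spots of the compound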;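 note: probe protein is his-tagged human p50 processed subunit at 1 µg/ml; raw spot fluorescence signals with no normalization applied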
Target sequence (P19838 1-433 limits assumed): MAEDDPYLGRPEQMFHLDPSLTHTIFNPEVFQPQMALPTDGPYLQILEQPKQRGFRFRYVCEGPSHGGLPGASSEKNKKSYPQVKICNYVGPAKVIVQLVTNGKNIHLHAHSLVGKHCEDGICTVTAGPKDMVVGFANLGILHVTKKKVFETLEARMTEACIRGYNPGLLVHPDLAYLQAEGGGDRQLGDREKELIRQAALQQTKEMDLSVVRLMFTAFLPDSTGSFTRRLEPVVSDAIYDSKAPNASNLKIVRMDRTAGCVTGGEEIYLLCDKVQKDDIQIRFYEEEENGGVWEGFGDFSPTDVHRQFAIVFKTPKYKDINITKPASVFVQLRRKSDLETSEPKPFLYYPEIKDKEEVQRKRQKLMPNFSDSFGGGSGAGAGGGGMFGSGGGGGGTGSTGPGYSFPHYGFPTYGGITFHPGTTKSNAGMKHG
STAT3 binder: STAT3 binders, primary screen, biochemical, small molecule microarray, single point, set 2; calls only; His-STAT3 binding, anti-His fluorescence; Signal transducer and activator of transcription 3 (Homo sapiens), P40763; 0.2% of 17,000 active;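 active = compounds whose four printed spots each show fluorescence over background unusually high for their array block, chance value under 7%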
p53 PUMA act: mutant p53 pathway re-activators, primary screen, cell-based, SW480, luciferase, single point, HTS; SW480 PUMA-promoter luciferase, p53 mutant reactivation; activation, % at 9.98 µM; 1.5% of 28,000 active; in the data active = activation above about 52%
p53 mut binder: binders of human mutant p53, primary screen, biochemical, small molecule microarray, anti-GST fluorescence; small molecule microarray binding; 0.4% of 17,000 active; calls only; mutant tumor protein p53 (GST-tagged), Homo sapiens; AID 624136, 2012;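 active = compounds whose four printed spots each glow above background more than chance allows, each with a p-value under 7%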
An asterisk follows results filed as active; i = inactive; / = not tested or not shown; + = active, no number.

SMILES	c-Myc SMM	NFkB SMM	STAT3 binder	p53 PUMA act	p53 mut binder
Cc1cc(C)n(CC(O)Cn2ccc3ccccc32)n1 (stereo not drawn)	+	+	i	-12	i
Cc1ccc(NC(=O)c2[nH]c3c(c2C)C(=O)CC(c2ccc(C(C)(C)C)cc2)C3)cc1C (stereo not drawn)	/	/	/	-1	/
Cc1cc(Cl)cc(Br)c1OCCCSc1ncccn1	/	/	/	132*	/
Cc1ccc(OCC(=O)Nc2ccccc2C#N)cc1C	/	/	/	83*	/
COC(=O)Cc1c(C)c2c(OCC(N)=O)cc(C)cc2oc1=O	i	i	i	-6	i
O=C(CN1C(=O)c2ccccc2C1=O)Nc1ccc(-c2nc3ccccc3o2)cc1	/	/	/	28	/
Cc1noc(C)c1S(=O)(=O)Nc1ccc2c(c1)CC(=O)N([C@@H](C)CO)C[C@H](C)[C@H](CN(C)Cc1ccc(-c3ccccc3)cc1)O2	i	i	i	17	i
CC(=O)c1ccc(NC(=O)CCn2cnc3ccccc3c2=O)cc1	/	/	/	3	/
Cc1ccc(-c2nnc(SCC(=O)c3cccc([N+](=O)[O-])c3)n2C)cc1	i	i	i	1	+
C[C@@H]1CN([C@H](C)CO)C(=O)c2cc(NC(=O)c3ccncc3)ccc2O[C@@H](C)CCCCO[C@H]1CN(C)C	+	i	i	8	i
CN1N=C(c2coc3ccccc23)CC1(O)C(F)(F)F (stereo not drawn)	/	/	/	73*	/
Cc1nc2ccccn2c1-c1ccnc(SCC(=O)N(c2ccccc2)C2CCCCC2)n1	/	/	/	-13	/
C[C@@H]1CN([C@@H](C)CO)C(=O)c2cccc(NC(=O)c3cnccn3)c2O[C@H]1CN(C)C(=O)Nc1ccccc1	+	+	i	7	i
COc1ccccc1-c1cc(-c2ccccc2)nc(SCC(=O)c2cc3ccccc3oc2=O)c1C#N	/	/	/	-23	/
COc1cccc(CN2CCN(C(=O)c3cc(-c4ccccn4)nc4ccc(Cl)cc34)CC2)c1	i	i	i	-15	+
O=C(NCc1ccccc1)[C@@]1(Cc2ccccc2)N=C(c2ccc(OCCCO)cc2)O[C@H]1c1ccccc1	i	i	i	/	+
O=C(CSc1nc2ccccc2[nH]1)Nc1cccc(C(F)(F)F)c1	/	/	/	10	/
C[C@H](CO)N1C[C@H](C)[C@H](CN(C)C(=O)Nc2ccc(C(F)(F)F)cc2)OCCCC[C@H](C)Oc2ccc(NS(C)(=O)=O)cc2C1=O	i	i	i	10	i
C[C@@H]1CN([C@@H](C)CO)C(=O)c2cccc(NC(=O)NC3CCCCC3)c2O[C@@H]1CN(C)C(=O)Nc1ccc(C(F)(F)F)cc1	+	+	i	-27	i
O=C(COc1ccc(Br)cc1)Nc1cccc(-c2nc3ccccc3o2)c1	i	i	i	74*	i
COC(=O)c1ccccc1NC(=O)CSc1nnc(-c2ccccc2)o1	/	/	/	15	/
C[C@H](C[C@@H](O)[C@](C)(O)[C@H]1CC[C@@]2(O)C3=CC(=O)[C@@H]4C[C@@H](O)[C@@H](O)C[C@]4(C)C3CC[C@]12C)C(C)(C)O (stereo partly drawn)	i	i	i	-3	i
C=CC1(C)C=C2CCC3C(C)(C)C(O[C@@H]4O[C@@H](CO)[C@H](O)[C@H]4O)CCC3(C)C2CC1O[C@@H]1O[C@H](C)[C@H](O)[C@H](O)[C@H]1O (stereo partly drawn)	i	+	i	-15	i
COC(=O)c1c(NC(=O)CC2Nc3cccc4cccc(c34)NC2=O)sc(C)c1C (stereo not drawn)	+	i	i	-10	i
COc1ccc(-c2nnc3c4ccccc4c(C)nn23)cc1S(=O)(=O)N1CCOCC1	/	/	/	5	/
SMILES	c-Myc SMM	NFkB SMM	STAT3 binder	p53 PUMA act	p53 mut binder
COc1cc2[nH]c3ccccc3c2cc1C	i	i	i	27	i
Cc1ccc(-c2nnc(SCC(=O)Nc3ccccc3C(C)(C)C)n2C)cc1	/	/	/	-11	/
Cc1ccc(Cl)cc1N(CC(=O)O)S(C)(=O)=O	+	+	i	-5	i
C[C@@H]1CN([C@@H](C)CO)C(=O)c2cc(N(C)C)ccc2O[C@@H](C)CCCCO[C@H]1CN(C)C(=O)Nc1cccc2ccccc12	+	i	i	-19	i
COc1ccc(NC(=O)Nc2ccc3c(c2)CC(=O)N([C@@H](C)CO)C[C@H](C)[C@@H](CN(C)Cc2ccc(Oc4ccccc4)cc2)O3)cc1	i	i	i	/	+
Cc1cc(C)c2c(=O)cc(C(F)(F)F)oc2c1	/	/	/	4	/
CC1CCN(C(=O)c2ccc3c(=O)nc4c(-c5ccccc5)n[nH]n4c3c2)CC1	/	/	/	2	/
C[C@@H]1CN([C@@H](C)CO)C(=O)c2cccc(NC(=O)Nc3ccc4c(c3)OCO4)c2O[C@H]1CN(C)C	i	i	i	74*	i
CC1CCc2c(sc(NC(=O)c3nc4ncccn4n3)c2C(N)=O)C1 (stereo not drawn)	/	/	/	59*	/
Cc1cc(C(F)(F)F)nc(SCC(=O)Nc2ccc(I)cc2)c1C#N	/	/	/	14	/
N#Cc1c(NC(=O)C2CC(c3ccccc3O)=NO2)sc2c1CCCC2 (stereo not drawn)	/	/	/	4	/
CC(C)c1ccc(OCC(=O)Nc2ccccc2C#N)c(Br)c1	i	i	i	130*	i
COc1cccc(OCC(=O)Nc2cccc(-c3nnc(-c4ccccc4)o3)c2)c1	/	/	/	101*	/
OC(c1ccccc1)c1nc2ccccc2n1CCOc1ccccc1 (stereo not drawn)	/	/	/	2	/
C[C@H](CO)N1C[C@H](C)[C@H](CN(C)C(=O)CCC(F)(F)F)OCCCC[C@H](C)Oc2ccc(NC(=O)CCC(F)(F)F)cc2C1=O	+	+	i	-1	i
COc1ccc(NC(=O)COc2ccccc2)c([N+](=O)[O-])c1	/	/	/	72*	/
C[C@H](CO)N1C[C@H](C)[C@H](CN(C)C(=O)CCC(F)(F)F)OCCCC[C@H](C)Oc2ccc(NS(=O)(=O)c3ccccc3)cc2C1=O	+	+	i	-4	i
CC(C)(C)c1ccc(OCC(=O)NCc2ccco2)c(Br)c1	/	/	/	88*	/
FC(F)(F)c1ccc(C2=NCCc3sccc32)cc1	/	/	/	34	/
CC(Oc1cccc(NC(=O)c2ccc([N+](=O)[O-])cc2)c1)C(=O)c1cccc(Cl)c1 (stereo not drawn)	/	/	/	20	/
O=C(COc1ccc(Br)cc1)Nc1cccc(-c2nnc(-c3ccccc3)o2)c1	/	/	/	109*	/
Cc1cccc(OCC(=O)Nc2cccc(-c3nnc(-c4ccccc4)o3)c2)c1	/	/	/	91*	/
COc1ccc(OC)c(NC(=O)COc2cc(C)cc(C)c2C)c1	/	/	/	27	/
COc1c(-c2ccc(O)cc2)oc2cc(O)cc(O)c2c1=O	i	i	i	-3	i

Source: PubChem (Broad Institute)
